Laboratory results from PubChem BioAssay AID583 (Sanford-Burnham Center for Chemical Genomics, 2007).
“And” between values parts separate entries of the source, which are not always exact repeats. Identical values can stand only once. Screen size: about 140,000 compounds; about 80 (0.06%) were called active. No stated cut-off is given here; in the data, active means displacement above about 50%; inactive means the rest. The entries come from a sample that favours actives as a whole. A structure can be active in one record and inactive in another.

Molecular target: Heat shock 70 kDa protein 1A (Homo sapiens) (UniProt P0DMV8)
Sequence (P0DMV8 whole entry, looked up): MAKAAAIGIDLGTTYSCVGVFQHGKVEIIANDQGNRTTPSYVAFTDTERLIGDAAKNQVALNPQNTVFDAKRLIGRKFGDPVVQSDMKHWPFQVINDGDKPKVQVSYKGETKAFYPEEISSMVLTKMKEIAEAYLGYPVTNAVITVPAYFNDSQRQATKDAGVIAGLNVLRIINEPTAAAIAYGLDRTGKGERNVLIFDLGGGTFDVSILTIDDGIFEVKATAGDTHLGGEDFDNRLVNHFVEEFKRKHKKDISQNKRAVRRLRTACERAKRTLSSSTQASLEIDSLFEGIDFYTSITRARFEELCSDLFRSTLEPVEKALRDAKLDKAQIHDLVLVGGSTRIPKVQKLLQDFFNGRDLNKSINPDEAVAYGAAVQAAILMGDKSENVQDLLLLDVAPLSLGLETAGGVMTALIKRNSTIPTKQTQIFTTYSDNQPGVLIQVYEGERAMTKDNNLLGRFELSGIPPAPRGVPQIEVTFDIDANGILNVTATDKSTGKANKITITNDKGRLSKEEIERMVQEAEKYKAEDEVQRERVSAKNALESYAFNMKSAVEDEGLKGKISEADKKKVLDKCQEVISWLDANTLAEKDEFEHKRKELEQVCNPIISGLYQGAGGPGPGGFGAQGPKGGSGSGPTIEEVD
Assay: Hsp70 inhibitors, probe displacement, primary screen, biochemical, fluorescence polarization (AID 583);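 further: plate controls were vehicle for no effect and reference ligand for full effect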
Settings: mP, at 20 µM, stronger effect = higher value

Row | Structure (SMILES) | displacement
1 | O=C(O)c1ccc(-n2cccc2)cc1O | -0.2% (inactive)
2 | N#C/C(=C\c1ccc(-c2cccc(Cl)c2Cl)o1)C(=O)NCc1ccco1 | -2.5% (inactive)
3 | Cn1cccc1/C=C1/C(=O)NC(=S)N(c2cccc(Cl)c2)C1=O | 37.8% (inactive)
4 | O=c1[nH]c(=S)n(-c2cccc(Cl)c2)c(O)c1/C=C1/C=CC=N1 | 10% (inactive)
5 | O=C(Cn1c(=O)n(CC2CCCO2)c(=O)c2ccccc21)N1CCN(c2ccccc2)CC1 (centres undefined) | 4.1% (inactive)
6 | CCOc1ccc(N2C(=O)/C(=C/c3ccc(OCc4cccc(C(=O)O)c4)cc3)C(=O)NC2=S)cc1 | 5.7% (inactive)
7 | Cc1ccc(C)n1-c1ccc(Br)cc1C(=O)O | 7.4% (inactive)
8 | O=C(NCC(O)c1ccccc1)C(=O)NC1CC1 (centres undefined) | -1.2% (inactive)
9 | COc1ccccc1NC1=NC2(CCCCC2)N=C(N)N1 | 97.6% (active)
10 | O=[N+]([O-])c1cc(-c2nnc(-c3ccc(Br)o3)o2)cc([N+](=O)[O-])c1 | 0.4% (inactive)
11 | COc1ccc(C2c3c(oc4ccccc4c3=O)C(=O)N2CC2CCCO2)cc1 (centres undefined) | -2.4% (inactive)
12 | O=C(O)c1ccc(CN2CCOCC2)cc1 | 0% (inactive)
13 | CCOc1ccc(C(=O)Nc2ccc(NC(=O)c3ccccc3Cl)cc2)cc1Br | -4.2% (inactive)
14 | COc1ccc(CC(=O)c2cc(OC)c(OC)cc2CC(=O)O)cc1OC | -0.7% (inactive)
15 | COc1ccccc1N1C(=O)C(=Cc2cccn2C)C(=O)NC1=S | 69.9% (active)
16 | O=C(CCc1ccccc1)Oc1ccc(Cl)cc1 | 0.9% (inactive)
17 | Cc1ccc(C)n1Cc1ccc(C(=O)O)cc1 | 103% (active) and 21.6% (inactive)
18 | Nc1nc(CSc2nc3ccccc3[nH]2)cs1 | -1.6% (inactive)
19 | N/C(=N\OC(=O)c1cccc(Br)c1)c1cccnc1 | 1.1% (inactive)
20 | Cc1ccc(NC(=O)c2ccccc2O)cc1 | 2.2% (inactive)

Row | Structure (SMILES) | displacement
21 | Cc1c(Cl)ccc2c1NC(C(=O)O)C1CC=CC21 (centres undefined) | 95.7% (active)
22 | CCOc1cc(CNn2cnnc2)cc(Br)c1OCC(=O)NC1CCCCC1 | 5.5% (inactive)
23 | CN(C)CCCNc1c2c(c(C#N)c3nc4ccccc4n13)CCC2 | 3.6% (inactive)
24 | COc1cccc(-c2nc3ccccc3c(=O)o2)c1 | -0.1% (inactive)
25 | O=C(Nc1ccc(N2CCOCC2)cc1)Nc1ccc2nc(-c3ccco3)c(-c3ccco3)nc2c1 | 1.1% (inactive)
26 | O=C(O)C1Nc2c(Cl)cc(Cl)cc2C2C=CCC12 (centres undefined) | 78% (active)
27 | Cc1nn(-c2ccc(F)cc2)c(C)c1NS(=O)(=O)c1ccc(Cl)cc1 | 1% (inactive)
28 | CC(C)(C)NC(=O)CN1CCC(O)(c2ccc3c(c2)OCO3)CC1 | 5.2% (inactive)
29 | COC(=O)c1ccc(C(=O)OC)c(NC(=O)CSc2nnc(-c3ccccc3Cl)o2)c1 | 1.6% (inactive)
30 | O=C(Nc1ccc2c(c1)OCCO2)c1cnc2ccccn2c1=O | 0.6% (inactive)
31 | Cc1cc(C)c(C(=O)CSc2n[nH]c(=O)n2C2CC2)cc1C | 0.8% (inactive)
32 | CC(C)(C)NC(=O)c1cccc(N2C(=O)c3cccc([N+](=O)[O-])c3C2=O)c1 | 1.9% (inactive)
33 | CCN(CC)c1nc(C)cc(COC)c1C#N | 2.1% (inactive)
34 | O=C(c1ccc(N2CCN(C(=O)c3ccccc3)CC2)cc1)c1cccc(F)c1 | -1.2% (inactive)
35 | O=C1NC(=S)N(c2ccccc2F)C(=O)/C1=C/c1ccc(OCc2cccc(C(=O)O)c2)cc1 | 51.5% (active)
36 | COc1ccc(Cn2c(C)nc3c(c2=O)c2nc4ccccc4nc2n3Cc2ccco2)cc1 | 69.5% (active)
37 | COc1ccc(OC)c(C=NN2CCN(Cc3ccccc3Cl)CC2)c1 | -1.8% (inactive)
38 | Cc1ccc(C(=O)O)cc1-n1c(C)ccc1C | 67.8% (active)
39 | O=C1c2oc3ccc(F)cc3c(=O)c2C(c2ccccc2)N1CC1CCCO1 (centres undefined) | -3.1% (inactive)
40 | S=c1[nH]nc(-c2cccc(Cl)c2)n1-c1ccccc1 | 4% (inactive)

Row | Structure (SMILES) | displacement
41 | Cc1ccc(-c2ccccc2)n1-c1ccc(C(=O)O)cc1 | -1.6% (inactive)
42 | CCOC(=O)C1CCN(C(=O)CSCCSCC(=O)N2CCC(C(=O)OCC)CC2)CC1 | -0.9% (inactive)
43 | CC(C)c1c(O)nc(SCC(=O)Nc2ccc3c(c2)CCC3)[nH]c1=O | 1.5% (inactive)
44 | Cc1ccc(C)n1-c1sccc1C(=O)O | 24.9% (inactive)
45 | COC(=O)c1ccc(/C=C2\SC(=S)N(C(Cc3ccccc3)C(=O)O)C2=O)cc1 (centres undefined) | -0.2% (inactive)
46 | COc1cc(OC)cc(C(=O)N2CCN(C(=O)c3cccc(F)c3)CC2)c1 | 2.3% (inactive)
47 | N#Cc1cccc(-n2c(-c3ccccc3)nnc2-c2ccccc2)c1C#N | -2.8% (inactive)
48 | COc1cccc(CN(CC2CCCO2)S(=O)(=O)c2ccc(S(=O)(=O)NCC3CCCO3)cc2)c1OC (centres undefined) | -2.5% (inactive)
49 | O=C(NCCc1ccccc1)c1cnc2sccn2c1=O | -1.6% (inactive)
50 | CCOc1ccc(N2C(=O)NC(=O)/C(=C\c3ccc(I)o3)C2=O)cc1 | 0.7% (inactive)
51 | O=C(O)CCCCCCCCCCN1C(=O)/C(=C/c2cccc(Br)c2)SC1=S | 56.6% (active)
52 | Cc1ccc(/C(N)=N/OC(=O)c2ccccc2F)cc1 | 2.5% (inactive)
53 | C=CCN1C(=O)/C(=C/c2cccc(OCc3ccccc3Cl)c2)SC1=S | 0.3% (inactive)
54 | COC(=S)N/C(=N/S(=O)(=O)c1ccc(Cl)cc1)c1ccccc1 | 0.8% (inactive)
55 | O=C1S/C(=C\c2cccs2)C(=O)N1c1cccc(Cl)c1 | -1.3% (inactive)
56 | CCN1C(=O)/C(=C2\SC(=O)N(Cc3ccccc3)C2=O)c2ccccc21 | -2.9% (inactive)
57 | Oc1[nH]c2ccccc2c1N=Nc1nc(-c2ccccc2)c2cc(Br)ccc2n1 | -0.1% (inactive)
58 | N#Cc1cc2c(nc1SCc1ccc(Br)cc1)CCCC2 | -3.8% (inactive)
59 | CCC(c1nnc(SCc2nc3ccccc3s2)n1Cc1ccccc1)N(C)C (centres undefined) | -2.1% (inactive)
